# From the supplement of paper PMC11732987, “Enantioselective OTUD7B fragment discovery through chemoproteomics screening and high-throughput optimisation” (Communications Chemistry, 2025)
# Values without a mark were called inactive.
# Columns and labels:
# Assay in all cases: log2 ratio of Biotin-Ahx-Ub-VS probe labelling (compound/DMSO); higher = less target engagement, active = hit call of the paper (q ≤ 0.05, log2 ratio ≤ -1)
# Conditions in all cases: treatment time: 3 h
# [1] = compound: CCC1N(CCc2sccc12)C(=O)CCl
# How it was run: (§1)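 HEK293T lysate (495 µg per sample, in Tris/CHAPS/IGEPAL buffer with protease inhibitors) was treated in triplicate with compound at 50 or 200 µM or with DMSO for 3 h. It was then treated with Biotin-Ahx-Ub-VS (0.5 µM final) for 1 h. Labelled DUBs were NeutrAvidin-enriched, digested with LysC and trypsin, and run by diaPASEF LC-MS/MS. Median-normalised label-free quantities gave average log2 ratios compound/DMSO by unpaired t-test, using proteins with ≥2 unique peptides.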
# [2] = compound: CN1c2ccccc2C(CS1(=O)=O)NC(=O)CCl
# How it was run: as §1
# [3] = compound: Cl.ClCC(=O)N1CCc2ncncc2C1
# How it was run: as §1
# [4] = compound: Cl.Cn1ncc2C(CCCc12)NC(=O)CCl
# How it was run: as §1
# [5] = compound: ClCC(=O)NC1CCOc2ccccc12
# How it was run: as §1
# [6] = compound: ClCC(=O)NC1CCCc2ccccc12
# How it was run: (§2)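 The values are mean compound-versus-vehicle ratios derived by unpaired t-test. For 3 h, triplicate HEK293T lysate samples (495 µg each) were treated with compound at a series of concentrations or with vehicle, after which Biotin-Ahx-Ub-VS was added to 0.5 µM final for 1 h. Labelled deubiquitinases were enriched with NeutrAvidin, digested with LysC and trypsin, and analysed by diaPASEF LC-MS/MS. Ratios are log2 values from global-median-normalised Spectronaut label-free quantities, using proteins with two or more unique peptides.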
# [7] = compound: ClCC(=O)N[C@@H]1CCCc2ccccc12
# How it was run: as §2
# [8] = compound: ClCC(=O)N[C@H]1CCCc2ccccc12
# How it was run: as §2
# [9] = compound: CCC1N(CCc2cc(OC)c(Cl)cc12)C(=O)CCl
# How it was run: as §1
# [10] = compound: CCCC1N(CCc2cc(OC)c(OC)cc12)C(=O)CCl
# How it was run: as §1
# Sequence of UniProt O15372 (O15372 whole entry): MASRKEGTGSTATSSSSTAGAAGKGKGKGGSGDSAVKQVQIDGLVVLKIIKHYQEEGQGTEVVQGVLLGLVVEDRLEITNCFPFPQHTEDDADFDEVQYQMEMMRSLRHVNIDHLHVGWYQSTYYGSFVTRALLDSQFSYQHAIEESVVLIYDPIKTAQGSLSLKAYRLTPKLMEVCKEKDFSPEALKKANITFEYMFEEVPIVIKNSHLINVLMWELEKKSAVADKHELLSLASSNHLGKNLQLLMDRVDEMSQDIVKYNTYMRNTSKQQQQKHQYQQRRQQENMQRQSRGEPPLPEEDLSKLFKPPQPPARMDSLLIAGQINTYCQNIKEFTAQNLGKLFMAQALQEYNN
# Sequence of UniProt Q01804 (Q01804 whole entry): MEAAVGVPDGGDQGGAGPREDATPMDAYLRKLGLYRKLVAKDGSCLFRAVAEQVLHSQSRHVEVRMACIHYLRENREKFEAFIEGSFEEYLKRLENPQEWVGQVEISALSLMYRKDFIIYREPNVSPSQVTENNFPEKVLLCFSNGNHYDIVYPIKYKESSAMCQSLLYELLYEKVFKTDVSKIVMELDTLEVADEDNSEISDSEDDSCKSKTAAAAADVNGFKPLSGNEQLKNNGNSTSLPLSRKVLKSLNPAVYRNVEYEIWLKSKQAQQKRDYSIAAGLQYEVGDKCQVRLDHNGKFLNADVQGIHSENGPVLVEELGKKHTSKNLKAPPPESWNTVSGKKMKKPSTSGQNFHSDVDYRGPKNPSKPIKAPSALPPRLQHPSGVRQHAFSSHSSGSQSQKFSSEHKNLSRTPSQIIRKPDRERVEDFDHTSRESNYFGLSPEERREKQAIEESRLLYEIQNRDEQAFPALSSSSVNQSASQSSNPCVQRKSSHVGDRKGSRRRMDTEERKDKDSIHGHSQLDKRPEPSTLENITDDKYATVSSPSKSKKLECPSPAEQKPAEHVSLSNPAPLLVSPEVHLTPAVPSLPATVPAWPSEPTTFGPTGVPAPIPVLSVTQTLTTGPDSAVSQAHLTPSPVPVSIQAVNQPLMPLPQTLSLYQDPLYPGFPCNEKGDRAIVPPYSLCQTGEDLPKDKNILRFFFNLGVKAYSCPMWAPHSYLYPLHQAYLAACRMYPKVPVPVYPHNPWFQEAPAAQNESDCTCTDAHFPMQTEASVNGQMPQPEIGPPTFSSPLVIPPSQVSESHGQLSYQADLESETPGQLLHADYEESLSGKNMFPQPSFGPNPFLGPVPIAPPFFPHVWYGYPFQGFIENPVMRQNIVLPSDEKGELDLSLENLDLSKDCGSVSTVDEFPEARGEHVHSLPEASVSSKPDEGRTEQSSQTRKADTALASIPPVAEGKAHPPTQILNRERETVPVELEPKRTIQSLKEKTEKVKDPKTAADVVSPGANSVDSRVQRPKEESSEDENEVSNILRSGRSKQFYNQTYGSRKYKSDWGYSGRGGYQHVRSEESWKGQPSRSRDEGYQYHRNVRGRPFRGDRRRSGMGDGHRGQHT
target,measurement,setting,value
OTUD4 (UniProt Q01804),log2 ratio of Biotin-Ahx-Ub-VS probe labelling,[1]; compound concentration: 50uM,-0.293
same,log2 ratio of Biotin-Ahx-Ub-VS probe labelling,[1]; compound concentration: 200uM,-0.576
same,log2 ratio of Biotin-Ahx-Ub-VS probe labelling,[2]; compound concentration: 50uM,-0.595
same,log2 ratio of Biotin-Ahx-Ub-VS probe labelling,[2]; compound concentration: 200uM,-1.51 (active)
same,log2 ratio of Biotin-Ahx-Ub-VS probe labelling,[3]; compound concentration: 50uM,-0.152
same,log2 ratio of Biotin-Ahx-Ub-VS probe labelling,[3]; compound concentration: 200uM,-0.671
same,log2 ratio of Biotin-Ahx-Ub-VS probe labelling,[4]; compound concentration: 50uM,-0.813
same,log2 ratio of Biotin-Ahx-Ub-VS probe labelling,[4]; compound concentration: 200uM,-1.46 (active)
same,log2 ratio of Biotin-Ahx-Ub-VS probe labelling,[5]; compound concentration: 50uM,-0.624
same,log2 ratio of Biotin-Ahx-Ub-VS probe labelling,[5]; compound concentration: 200uM,-1.33 (active)
same,log2 ratio of Biotin-Ahx-Ub-VS probe labelling,[6]; compound concentration: 0.78uM,-0.158
same,log2 ratio of Biotin-Ahx-Ub-VS probe labelling,[6]; compound concentration: 1.56uM,-0.085
same,log2 ratio of Biotin-Ahx-Ub-VS probe labelling,[6]; compound concentration: 3.13uM,-0.223
same,log2 ratio of Biotin-Ahx-Ub-VS probe labelling,[6]; compound concentration: 6.25uM,-0.319
same,log2 ratio of Biotin-Ahx-Ub-VS probe labelling,[6]; compound concentration: 12.5uM,-0.411
same,log2 ratio of Biotin-Ahx-Ub-VS probe labelling,[6]; compound concentration: 25uM,-0.655
same,log2 ratio of Biotin-Ahx-Ub-VS probe labelling,[6]; compound concentration: 50uM,-1.21 (active)
same,log2 ratio of Biotin-Ahx-Ub-VS probe labelling,[6]; compound concentration: 100uM,-1.92 (active)
same,log2 ratio of Biotin-Ahx-Ub-VS probe labelling,[6]; compound concentration: 200uM,-2.86 (active)
same,log2 ratio of Biotin-Ahx-Ub-VS probe labelling,[7]; compound concentration: 0.78uM,-0.206
same,log2 ratio of Biotin-Ahx-Ub-VS probe labelling,[7]; compound concentration: 1.56uM,-0.14
same,log2 ratio of Biotin-Ahx-Ub-VS probe labelling,[7]; compound concentration: 3.13uM,-0.152
same,log2 ratio of Biotin-Ahx-Ub-VS probe labelling,[7]; compound concentration: 6.25uM,-0.172
same,log2 ratio of Biotin-Ahx-Ub-VS probe labelling,[7]; compound concentration: 12.5uM,-0.352
same,log2 ratio of Biotin-Ahx-Ub-VS probe labelling,[7]; compound concentration: 25uM,-0.535
same,log2 ratio of Biotin-Ahx-Ub-VS probe labelling,[7]; compound concentration: 50uM,-0.958
same,log2 ratio of Biotin-Ahx-Ub-VS probe labelling,[7]; compound concentration: 100uM,-1.39 (active)
same,log2 ratio of Biotin-Ahx-Ub-VS probe labelling,[7]; compound concentration: 200uM,-2.13 (active)
same,log2 ratio of Biotin-Ahx-Ub-VS probe labelling,[8]; compound concentration: 0.78uM,-0.176
same,log2 ratio of Biotin-Ahx-Ub-VS probe labelling,[8]; compound concentration: 1.56uM,-0.178
same,log2 ratio of Biotin-Ahx-Ub-VS probe labelling,[8]; compound concentration: 3.13uM,-0.176
same,log2 ratio of Biotin-Ahx-Ub-VS probe labelling,[8]; compound concentration: 6.25uM,-0.252
same,log2 ratio of Biotin-Ahx-Ub-VS probe labelling,[8]; compound concentration: 12.5uM,-0.529
same,log2 ratio of Biotin-Ahx-Ub-VS probe labelling,[8]; compound concentration: 25uM,-0.893
same,log2 ratio of Biotin-Ahx-Ub-VS probe labelling,[8]; compound concentration: 50uM,-1.41 (active)
same,log2 ratio of Biotin-Ahx-Ub-VS probe labelling,[8]; compound concentration: 100uM,-2.07 (active)
same,log2 ratio of Biotin-Ahx-Ub-VS probe labelling,[8]; compound concentration: 200uM,-2.61 (active)
same,log2 ratio of Biotin-Ahx-Ub-VS probe labelling,[9]; compound concentration: 50uM,-0.491
same,log2 ratio of Biotin-Ahx-Ub-VS probe labelling,[9]; compound concentration: 200uM,-1.4 (active)
same,log2 ratio of Biotin-Ahx-Ub-VS probe labelling,[10]; compound concentration: 50uM,-0.395
same,log2 ratio of Biotin-Ahx-Ub-VS probe labelling,[10]; compound concentration: 200uM,-0.505
EIF3H (UniProt O15372),log2 ratio of Biotin-Ahx-Ub-VS probe labelling,[1]; compound concentration: 50uM,4e-05
same,log2 ratio of Biotin-Ahx-Ub-VS probe labelling,[1]; compound concentration: 200uM,-0.0195
same,log2 ratio of Biotin-Ahx-Ub-VS probe labelling,[2]; compound concentration: 50uM,0.0525
same,log2 ratio of Biotin-Ahx-Ub-VS probe labelling,[2]; compound concentration: 200uM,0.0675
same,log2 ratio of Biotin-Ahx-Ub-VS probe labelling,[3]; compound concentration: 50uM,-0.0138
same,log2 ratio of Biotin-Ahx-Ub-VS probe labelling,[3]; compound concentration: 200uM,-0.124
same,log2 ratio of Biotin-Ahx-Ub-VS probe labelling,[4]; compound concentration: 50uM,-0.0892
same,log2 ratio of Biotin-Ahx-Ub-VS probe labelling,[4]; compound concentration: 200uM,-0.0788
same,log2 ratio of Biotin-Ahx-Ub-VS probe labelling,[5]; compound concentration: 50uM,0.0209
same,log2 ratio of Biotin-Ahx-Ub-VS probe labelling,[5]; compound concentration: 200uM,-0.0491
same,log2 ratio of Biotin-Ahx-Ub-VS probe labelling,[6]; compound concentration: 0.78uM,-0.172
same,log2 ratio of Biotin-Ahx-Ub-VS probe labelling,[6]; compound concentration: 1.56uM,0.005
same,log2 ratio of Biotin-Ahx-Ub-VS probe labelling,[6]; compound concentration: 3.13uM,0.0821
same,log2 ratio of Biotin-Ahx-Ub-VS probe labelling,[6]; compound concentration: 6.25uM,-0.12
same,log2 ratio of Biotin-Ahx-Ub-VS probe labelling,[6]; compound concentration: 12.5uM,-0.146
same,log2 ratio of Biotin-Ahx-Ub-VS probe labelling,[6]; compound concentration: 25uM,-0.153
same,log2 ratio of Biotin-Ahx-Ub-VS probe labelling,[6]; compound concentration: 50uM,0.125
same,log2 ratio of Biotin-Ahx-Ub-VS probe labelling,[6]; compound concentration: 100uM,0.0329
same,log2 ratio of Biotin-Ahx-Ub-VS probe labelling,[6]; compound concentration: 200uM,-0.275
same,log2 ratio of Biotin-Ahx-Ub-VS probe labelling,[7]; compound concentration: 0.78uM,-0.105
same,log2 ratio of Biotin-Ahx-Ub-VS probe labelling,[7]; compound concentration: 1.56uM,0.0364
same,log2 ratio of Biotin-Ahx-Ub-VS probe labelling,[7]; compound concentration: 3.13uM,-0.02
same,log2 ratio of Biotin-Ahx-Ub-VS probe labelling,[7]; compound concentration: 6.25uM,0.0572
same,log2 ratio of Biotin-Ahx-Ub-VS probe labelling,[7]; compound concentration: 12.5uM,0.182
same,log2 ratio of Biotin-Ahx-Ub-VS probe labelling,[7]; compound concentration: 25uM,-0.109
same,log2 ratio of Biotin-Ahx-Ub-VS probe labelling,[7]; compound concentration: 50uM,0.0801
same,log2 ratio of Biotin-Ahx-Ub-VS probe labelling,[7]; compound concentration: 100uM,0.0419
same,log2 ratio of Biotin-Ahx-Ub-VS probe labelling,[7]; compound concentration: 200uM,0.454
same,log2 ratio of Biotin-Ahx-Ub-VS probe labelling,[8]; compound concentration: 0.78uM,0.0712
same,log2 ratio of Biotin-Ahx-Ub-VS probe labelling,[8]; compound concentration: 1.56uM,-0.0618
same,log2 ratio of Biotin-Ahx-Ub-VS probe labelling,[8]; compound concentration: 3.13uM,-0.213
same,log2 ratio of Biotin-Ahx-Ub-VS probe labelling,[8]; compound concentration: 6.25uM,0.288
same,log2 ratio of Biotin-Ahx-Ub-VS probe labelling,[8]; compound concentration: 12.5uM,0.201
same,log2 ratio of Biotin-Ahx-Ub-VS probe labelling,[8]; compound concentration: 25uM,0.184
same,log2 ratio of Biotin-Ahx-Ub-VS probe labelling,[8]; compound concentration: 50uM,0.306
same,log2 ratio of Biotin-Ahx-Ub-VS probe labelling,[8]; compound concentration: 100uM,-0.0743
same,log2 ratio of Biotin-Ahx-Ub-VS probe labelling,[8]; compound concentration: 200uM,0.179
same,log2 ratio of Biotin-Ahx-Ub-VS probe labelling,[9]; compound concentration: 50uM,-0.165
same,log2 ratio of Biotin-Ahx-Ub-VS probe labelling,[9]; compound concentration: 200uM,-0.139
same,log2 ratio of Biotin-Ahx-Ub-VS probe labelling,[10]; compound concentration: 50uM,0.00258
same,log2 ratio of Biotin-Ahx-Ub-VS probe labelling,[10]; compound concentration: 200uM,0.0942
